Results filed as inconclusive are left out. Values without a mark were called inactive. The call rests on the fitted dose curve; in most records, active means well fitted cell-killing curve with a large enough effect; inconclusive means small, poorly fitted or top-dose-only effect, or effect the other way; inactive means flat fitted curve, though single readings scatter.
System: CAOV3
Assay: Primary qHTS to identify gynecologic anti-cancer compounds using libraries of approved drugs and bioactive compounds (AID 1345084); further: nearly all actives have a fitted effect of over 55% in size
Conditions: Gynecologic cancer cell panel viability, ATPlite luminescence, 48 h; series mostly up to 57.5 µM; activity change, negative = cytotoxicity: at the top concentration
Excerpt: National Center for Advancing Translational Sciences [NCATS] Assay Overview: Chemotherapeutic drug responses vary from cancer to cancer and from patient to patient. These variations could be caused by a number of factors including patient genomic background, tumor mutations, tumor heterogeneity, and aspects of drug treatment. Chemotherapeutic drug resistance is also a common issue and can lead to ineffective treatment and patient death. Here we have profiled the cell killing effects of thousands of compounds to characterize the responses in three gynecological cancers, identify cancer-selective compounds, and understand the diversity of responses to these compounds from pan-cancer suppressors to single cell line selective compounds. In this assay, we screened a 7,914 compound drug library that included approved drug and bioactive compounds in six ovarian, three cervical, and […] placental cancer cell lines using the ATPlite assay for cell viability. […] The cervical cancer cell lines included HeLa, Ca Ski, and C-33 A. The placental cancer cell lines included JEG-3. HEK 293T cells were used as the control cell line to determine the selectivity index. ATPlite is a luminescence based assay reliant on the conversion of a luciferase substrate to light in the presence of ATP. As a cytotoxic compound will suppress growth and decrease the number of cells, the concentration of ATP will decrease, and less light signal will be detected in the well.
Assay Protocol Summary: 1,000 cells in 4 uL of media were dispensed into white, solid bottom 1536-well plates using a Multidrop Combi (Thermo Scientific). The Assay plates were incubated for 16 hours at 37 C with 5% CO2 in assay plates, followed by the addition of 23 nL of DMSO or drug dissolved in DMSO. Each compound was assayed in five concentrations (0.092, 0.46, 2.3, 11.5, and 57.5 uM), using the automated Wako 1536 Pin Tool workstation and incubated at 37 C with 5% CO2 48 hours. 4 uL of ATPlite, the ATP monitoring reagent, was then added to the each well of the assay plates using the Multidrop Combi reagent dispenser followed by incubation for 15 minutes at room temperature. The resulting luminescence was measured using the ViewLux plate reader.
On the % scale 0 is the no-effect control and ±100 the full control effect.

SMILES | activity change, negative = cytotoxicity
Cc1[nH]c2ccccc2c1CC(=O)N[C@@H](Cc1ccccc1)C(=O)N(C)c1ccccc1 | -3.25%
CC1(C(=O)O)CC[C@]2(C(=O)OC3OC(CO)C(O)C(O)C3O)CC[C@]3(C)C(=CCC4[C@@]5(C)CC[C@H](OC6OCC(O)C(O)C6OC6OC(CO)C(O)C(O)C6O)C(C)(C)C5CC[C@]43C)C2C1 (stereo not given in full) | -1.35% [at 11.6 µM]
CCOC(=O)CSc1nc2c(sc3ccccc32)c(=O)n1CCCN1CCCC1 | 0.838%
C=C(C(=O)O)[C@H]1C[C@]2(C)C(=O)CC[C@]23O[C@H]1C[C@@H]3C | -3.04%
N[C@@H](CC(=O)Nc1ccc(Oc2cc(F)c(F)cc2Br)cc1)C(=O)O | -0.526%
CC1OC(O[C@@H]2[C@@H](O)[C@H](OC(=O)[C@]34CCC(C)(C)C[C@H]3C3=CCC5[C@@]6(C)CC[C@H](O[C@@H]7O[C@H](C(=O)O)[C@@H](O)[C@H](O[C@@H]8OC[C@@H](O)[C@H](O)[C@H]8O)[C@H]7O[C@@H]7O[C@H](CO)[C@H](O)[C@H](O)[C@H]7O)[C@@](C)(C=O)C6CC[C@@]5(C)[C@]3(C)C[C@H]4O)O[C@H](C)[C@@H]2OC2OC(C)C(OC3OCC(O)C(O)C3O)C(O)C2O)C(O)C(O)C1O (stereo not given in full) | 7.91% [at 6.55 µM]
CC1=C2C(=O)C=C(CO)C2C2OC(=O)C(CS(=O)(=O)O)C2C(OC(=O)Cc2ccc(O)cc2)C1 (stereo not given) | -1.08% [at 25.3 µM]
C/C(=C\CCC(C)(C)O)CCO[C@@H]1O[C@H](CO[C@@H]2O[C@@H](C)[C@H](O)[C@@H](O)[C@H]2O)[C@@H](O)[C@H](O)[C@H]1O | -7.74% [at 25.3 µM]
C=C1C(OC(C)=O)CCC2(C)CC3(O)OC(=O)C(C)=C3CC12 (stereo not given) | 8.22% [at 38.5 µM]
CC(C)(C)NS(=O)(=O)c1ccc(-c2ccc3[nH]nc(N)c3c2)cc1 | -0.622%
NC[C@@H]1O[C@@H](O[C@@H]2[C@@H](O[C@@H]3O[C@H](CO)[C@@H](O)[C@H]3O)[C@H](O)[C@@H](N)C[C@H]2N)[C@@H](N)[C@H](O)[C@H]1O | 0.692% [at 11.6 µM]
O=C(/C=C/N1C[C@@H]2C[C@@H]1CN2c1ccccn1)c1ccccc1O | 11.1%
COC(=O)C(CC1(O)c2ccccc2N2C(=O)C(C)(C)N(O)C21)n1cnc2ccccc2c1=O (stereo not given) | 11.4% [at 25.3 µM]
COCC1OC(n2cnc3c(=O)[nH]cnc32)C(O)C1O (stereo not given) | 14.4%
Cc1ccc2nc(NC(=O)CSc3nc4c(c(=O)n3-c3ccc(F)cc3)SCC4)sc2c1 | 11.7%
Cc1ccccc1NC(=O)Nc1ccc(CN2C(=O)N([C@@H](CC(C)C)C(=O)N[C@@H](CC(=O)O)c3ccccc3)C(=O)C2(C)C)cc1 | 17%
COc1cc(C(CO)C(OC2OC(CO)C(O)C(O)C2O)c2ccc(O)c(OC)c2)ccc1O (stereo not given) | 7.46% [at 25.3 µM]
CC1=CC(=O)[C@]2(O[C@@H]3O[C@@H](C)[C@H](O)[C@@H](O)[C@H]3O)C=CO[C@@H](O[C@@H]3O[C@H](CO)[C@@H](O)[C@H](O)[C@H]3O)[C@H]12 | 12% [at 25.3 µM]
CN1CCCC1Cc1c[nH]c2ccc(CCS(=O)(=O)c3ccccc3)cc12 (stereo not given) | -6.86%
COc1cc(CC2COC(c3ccc(OC4OC(CO)C(O)C(O)C4O)c(OC)c3)C2CO)ccc1O (stereo not given) | -24.9% [at 25.3 µM]

SMILES | activity change, negative = cytotoxicity
O=C(Nc1cc(-c2ccccc2)nn1-c1ccccc1)c1ccc([N+](=O)[O-])cc1 | -5.51%
COc1cc(C(C)=O)ccc1O[C@@H]1O[C@H](CO[C@@H]2OC[C@@H](O)[C@H](O)[C@H]2O)[C@@H](O)[C@H](O)[C@H]1O | 9.97% [at 25.3 µM]
COC(=O)[C@]1(Cc2ccc(O)c(CC=C(C)C)c2)OC(=O)C(O)=C1c1ccc(O)cc1 | 5.17% [at 25.3 µM]
O=C(OCC1OC(Oc2ccc(O)cc2COC(=O)C2(O)C(O)CCC(=O)C2OC(=O)C2C=CCC2)C(OC(=O)C2C=CCC2)C(O)C1O)C1C=CCC1 (stereo not given) | 7.34% [at 25.3 µM]
O=C(OC1C=C(CO)C2C(OC3OC(CO)C(O)C(O)C3O)OC=CC12O)c1ccc(O)cc1 (stereo not given) | -4.94% [at 25.3 µM]
C/C1=C\CC(C)(C)/C=C/C/C(C(=O)O)=C/CC1 | -2.38%
CC(=O)c1[nH]cc(CCC(=O)O)c1CC(=O)O | 4.84%
CCN(CCN(C)C)C(=O)CNCc1cc(C(N)=O)ccn1 | 17.4%
CC1(C)C2CC[C@@]34CC(CC[C@H]3[C@]2(C)CC[C@@H]1O[C@@H]1O[C@H](CO)[C@@H](O)[C@H](O)[C@H]1O)[C@](C)(O)C4 (stereo not given in full) | -3.92% [at 25.3 µM]
COC(=O)C[C@@H]1C(C(=O)O)=CO[C@@H](O[C@@H]2O[C@H](CO)[C@@H](O)[C@H](O)[C@H]2O)/C1=C\COC(=O)/C=C/c1ccc(O)c(OC)c1 | 6.01% [at 25.3 µM]
C=C1C(OC(C)=O)C(=O)C2C(C)(C)C(O)CCC2(C)C1CC(OC(C)=O)/C(C)=C/COC(C)=O (stereo not given) | -5.66% [at 25.3 µM]
C/C=C(\C)C(=O)OC1C2(O)CC3=C4CC(=O)OC(c5ccoc5)C4(C)CCC3C(C)(C2=O)C(C(OC(C)=O)C(=O)OC)C1(C)C (stereo not given) | -4.75% [at 25.3 µM]
CC(C)c1ccc2c(c1)C(O)CC1C(C)(C(=O)O)CCCC21C (stereo not given) | -7.26% [at 38.5 µM]
O=C(/C=C/c1ccc(O)cc1)OC[C@H]1O[C@@H](O/C(=C\c2ccccc2)C(=O)O)[C@H](O)[C@@H](O)[C@@H]1O | -5.39% [at 25.3 µM]
C[C@@H]1O[C@@H](O[C@H]2[C@H](OC(=O)[C@]34CCC(C)(C)C[C@H]3C3=CCC5[C@@]6(C)CC[C@H](O[C@@H]7O[C@H](CO[C@@H]8OC[C@H](O)[C@H](O)[C@H]8O)[C@@H](O)[C@H](O)[C@H]7O)C(C)(C)C6CC[C@@]5(C)[C@]3(C)C[C@H]4O)OC[C@@H](O)[C@@H]2O)[C@H](O)[C@H](O[C@@H]2OC[C@](O)(CO)[C@H]2O)[C@H]1O[C@@H]1OC[C@H](O)[C@H](O[C@@H]2OC[C@@H](O)[C@H](O)[C@H]2O)[C@H]1O (stereo not given in full) | 23.4% [at 6.55 µM]
C=CC(C)(CC/C=C(\C)C(=O)OC[C@H]1O[C@@H](OC(C)(C=C)CC/C=C(\C)C(=O)O[C@H]2[C@H](O)[C@@H](O)[C@H](OC(C)(C=C)CC/C=C(\C)C(=O)O)O[C@@H]2CO)[C@H](O)[C@@H](O)[C@@H]1O)O[C@@H]1O[C@H](CO)[C@@H](O)[C@H](O)[C@H]1O (stereo not given in full) | -17.5% [at 11.6 µM]
COc1ccc(-n2[nH]c3c(cnc4ccccc43)c2=O)cc1 | -17.7%
CN1CCN(C(=O)c2cc3cc(Cl)ccc3[nH]2)CC1 | 5.15%
CC(CCO)CCC1C2(C)CCCC(C)(C)C2CC[C@@]1(C)O (stereo not given in full) | -12.9% [at 38.5 µM]
COC(=O)[C@]1(C)CCC[C@@]2(C)[C@@H]3CC[C@@H]4C[C@@]3(CC[C@@H]21)C[C@H]4C(=O)O | -6.6% [at 38.5 µM]
